Laboratory results published in the antibiotic and cytotoxicity screens of Wong et al. (2023).
Among all 39,000 compounds or so, about 500 (1.3%) were called active. The full list was thinned out, with actives kept by preference.

These compounds were tested on S. aureus RN4220 (assay: growth inhibition call (relative growth <= 0.2)). Conditions: 50 µM.
For `N[C@@]1(C(=O)O)CO[C@H]2[C@H](C(=O)O)[C@H]21`, the growth inhibition call was “inactive”. In the case of `C[C@@H]1CN([C@@H](C)CO)C(=O)c2cc(NC(=O)Nc3ccc(C(F)(F)F)cc3)ccc2O[C@@H](C)CCCCO[C@H]1CN(C)C(=O)C1CCCCC1`, the growth inhibition call is reported as “inactive”. `Cc1noc(C)c1NC(=O)Nc1ccc2c(c1)C(=O)N([C@H](C)CO)C[C@@H](C)[C@@H](CN(C)C(=O)C1CCCCC1)OCCCC[C@@H](C)O2` was tested, and the growth inhibition call was “inactive”. In the case of `Cc1cn([C@H]2C[C@H](O)[C@@H](CO)O2)c(=O)[nH]c1=O`, the growth inhibition call is reported as “inactive”. `CCN1CCN(C(=O)NC(C(=O)NC2C(=O)N3C2SC(C)(C)C3C(=O)[O-])c2ccccc2)C(=O)C1=O.[Na+]` (centres undefined) was tested, and the growth inhibition call was “active”. `O=C1C=C(O)C(=O)c2ccccc21` was tested, and the growth inhibition call was “inactive”. In the case of `CC(C)NC(=O)Nc1ccc2c(c1)CC(=O)N([C@H](C)CO)C[C@@H](C)[C@@H](CN(C)Cc1ccc(Oc3ccccc3)cc1)O2`, the growth inhibition call is reported as “inactive”. For `O=C(N[C@H]1CC[C@@H](CC(=O)N2CCOCC2)O[C@H]1CO)c1ccc2c(c1)OCO2`, the growth inhibition call was “inactive”. `C[C@H](CO)N1C[C@H](C)[C@@H](CN(C)Cc2ccccc2)Oc2ccc(NC(=O)Cn3cnnn3)cc2CC1=O` was tested, and the growth inhibition call was “inactive”. With `C[C@@H]1CCCCO[C@@H](CN(C)C(=O)C2CCCCC2)[C@@H](C)CN([C@H](C)CO)C(=O)c2cc(NC(=O)Nc3ccc(C(F)(F)F)cc3)ccc2O1` the growth inhibition call was “inactive”. For `C[C@@H]1CN([C@H](C)CO)C(=O)c2cccc(NC(=O)Nc3ccc(C(F)(F)F)cc3)c2O[C@@H]1CN(C)C(=O)Nc1ccc(F)cc1`, the growth inhibition call was “active”. `O=S(=O)(Cc1ccccc1)Nn1cnnc1` was tested, and the growth inhibition call was “inactive”. `C[C@@H]1CN([C@@H](C)CO)C(=O)CCCn2cc(nn2)CO[C@H]1CN(C)C(=O)C1CC1` was tested, and the growth inhibition call was “inactive”. `O=C1CCNc2cc3ccccc3cc21` was tested, and the growth inhibition call was “active”. In the case of `C[C@@H]1CN([C@@H](C)CO)C(=O)c2cc(NC(=O)C3CCCCC3)ccc2O[C@@H](C)CCCCO[C@H]1CN(C)Cc1ccc(C(F)(F)F)cc1`, the growth inhibition call is reported as “inactive”. `COc1ccc(C2=N[C@@H](c3ccc(Cl)cc3)[C@@H](c3ccc(Cl)cc3)N2C(=O)N2CCNC(=O)C2)c(OC(C)C)c1` was tested, and the growth inhibition call was “active”. For `O=[N+]([O-])c1cncn1CCN1CCOCC1`, the growth inhibition call was “inactive”. In the case of `C[C@H]1CN([C@@H](C)CO)C(=O)CCCn2nncc2CO[C@H]1CN(C)C(=O)Nc1cccc(C(F)(F)F)c1`, the growth inhibition call is reported as “active”. For `CCC=C(C(=O)NC1C(=O)N2C(C(=O)OCOC(=O)C(C)(C)C)=C(COC(N)=O)CSC12)c1csc(N)n1.Cl` (centres undefined), the growth inhibition call was “inactive”. With `COc1ccc(Cc2cnc(N)nc2N)cc1OC` the growth inhibition call was “active”. In the case of `O=C(O)C1=C[C@@H](O)[C@H](O)[C@H](O)C1`, the growth inhibition call is reported as “inactive”. In the case of `C[C@@H]1CN([C@H](C)CO)C(=O)c2cccc(NC(=O)C3CCCCC3)c2O[C@H]1CN(C)C(=O)Nc1ccc(C(F)(F)F)cc1`, the growth inhibition call is reported as “inactive”. With `CN(CCCCCCCCCCN(C)C(=O)Oc1cccc([N+](C)(C)C)c1)C(=O)Oc1cccc([N+](C)(C)C)c1` the growth inhibition call was “active”. `C[C@H](CO)N1C[C@H](C)[C@@H](CN(C)C(=O)Nc2ccc(C(F)(F)F)cc2)Oc2c(NC(=O)Nc3ccccc3)cccc2C1=O` was tested, and the growth inhibition call was “inactive”. With `COc1ccc([C@@H](NC(=O)C2CCN(Cc3ccc(Oc4ccccc4)cc3)CC2)c2ccccn2)cc1` the growth inhibition call was “inactive”. `Cc1noc(C)c1NC(=O)Nc1cccc2c1O[C@H](CN(C)Cc1ccc(C(=O)Nc3ccccc3N)cc1)[C@H](C)CN([C@@H](C)CO)C2=O` was tested, and the growth inhibition call was “inactive”. With `CC1(C)S[C@@H]2[C@H](NC(=O)[C@H](N)c3ccccc3)C(=O)N2[C@H]1C(=O)OCOC(=O)[C@@H]1N2C(=O)C[C@H]2S(=O)(=O)C1(C)C` the growth inhibition call was “active”. With `C[C@@H]1CCCCO[C@@H](CN(C)C(=O)Nc2ccc(C(F)(F)F)cc2)[C@H](C)CN([C@H](C)CO)C(=O)c2cc(NS(=O)(=O)c3cn(C)cn3)ccc2O1` the growth inhibition call was “inactive”. For `C[C@@H]1CCCCO[C@H](CN(C)S(=O)(=O)c2ccccc2)[C@@H](C)CN([C@H](C)CO)C(=O)c2cc(NC(=O)Nc3ccc(F)cc3)ccc2O1`, the growth inhibition call was “inactive”. With `Cc1cc(C(C)(C)C)c(O)c(C(C)(C)C)c1` the growth inhibition call was “inactive”. For `C[C@@H]1CN([C@@H](C)CO)C(=O)c2cc(NC(=O)C3CCCCC3)ccc2O[C@@H](C)CCCCO[C@H]1CN(C)S(=O)(=O)c1ccc(Cl)cc1`, the growth inhibition call was “inactive”. `C[C@H](CO)N1C[C@H](C)[C@H](CN(C)Cc2ccncc2)Oc2ccc(NC(=O)Nc3ccc(C(F)(F)F)cc3)cc2C1=O` was tested, and the growth inhibition call was “inactive”. In the case of `COc1ccc(NC(=O)Nc2cccc3c2O[C@H](CN(C)S(=O)(=O)c2cn(C)cn2)[C@@H](C)CN([C@H](C)CO)C3=O)cc1`, the growth inhibition call is reported as “inactive”. For `C[C@H]1CN([C@@H](C)CO)S(=O)(=O)c2ccc(C#Cc3ccccc3)cc2O[C@@H]1CN(C)C(=O)CN(C)C`, the growth inhibition call was “inactive”. For `C[C@@H]1CN([C@@H](C)CO)C(=O)c2cc(NC(=O)Nc3ccc(C(F)(F)F)cc3)ccc2O[C@H]1CN(C)Cc1ccc(-c2ccccc2)cc1`, the growth inhibition call was “inactive”. For `Cc1ccc(S(=O)(=O)N(C)C[C@@H]2Oc3ccc(NC(=O)NC(C)C)cc3CC(=O)N([C@H](C)CO)C[C@@H]2C)cc1`, the growth inhibition call was “inactive”. With `O=C1O[C@@H](c2ccccc2)[C@@H](c2ccccc2)N2[C@@H](c3ccc(O)cc3)[C@]3(C(=O)Nc4ccc(C#CC5=CCCCC5)cc43)[C@@H](C(=O)O)[C@H]12` the growth inhibition call was “active”. `Cc1ccc(S(=O)(=O)N(C)C[C@H]2Oc3ccc(NS(=O)(=O)c4ccccc4)cc3C(=O)N([C@@H](C)CO)C[C@@H]2C)cc1` was tested, and the growth inhibition call was “inactive”. With `CC(C)NC(=O)N(C)C[C@@H]1Oc2c(NS(=O)(=O)c3ccccc3)cccc2C(=O)N([C@@H](C)CO)C[C@H]1C` the growth inhibition call was “inactive”. For `Cc1cc(C(=O)Nc2cccc3c2O[C@H](CN(C)C(=O)Nc2ccccc2)[C@@H](C)CN([C@H](C)CO)C3=O)n(C)n1`, the growth inhibition call was “inactive”. For `N#C[C@H](N)c1ccc(Cl)cc1`, the growth inhibition call was “inactive”. With `C/C=C/c1ccc2c(c1)O[C@@H](CN(C)C(=O)c1ccc3c(c1)OCO3)[C@@H](C)CN([C@@H](C)CO)S2(=O)=O` the growth inhibition call was “inactive”. In the case of `Cc1ccc(-c2ccc3c(c2)O[C@H](CN(C)C(=O)NC(C)C)[C@@H](C)CN([C@@H](C)CO)S3(=O)=O)cc1`, the growth inhibition call is reported as “inactive”. With `CC(C)=CCCC1(C)C=Cc2c(O)c3c(c(CC=C(C)C)c2O1)OC12C(=CCCC1C(C)(C)OC2(CC=C(C)C(=O)O)C(=O)O)C3=O` (centres undefined) the growth inhibition call was “active”. In the case of `CN(C)C(=O)c1ccc(-c2cccc(-c3nc(C(=O)NC4CCCC4)cc4c3[C@@H](CCO)N([S@](=O)C(C)(C)C)C4)c2)cc1`, the growth inhibition call is reported as “inactive”. In the case of `C[C@@H]1CN([C@@H](C)CO)C(=O)c2cc(NS(=O)(=O)c3cn(C)cn3)ccc2O[C@@H](C)CCCCO[C@@H]1CN(C)Cc1ccc(C(F)(F)F)cc1`, the growth inhibition call is reported as “inactive”. With `Cc1ccc(Sc2c(-c3ccccc3)nc3sccn23)cc1` the growth inhibition call was “inactive”. With `Cc1cc(=O)[n+]2cccc(O)c2[nH]1` the growth inhibition call was “active”. In the case of `O=C(C[C@H]1CC[C@@H]2[C@H](COC[C@@H](O)CN2C(=O)Nc2cc(Cl)cc(Cl)c2)O1)N1CCOCC1`, the growth inhibition call is reported as “inactive”. `O=C(C[C@H]1CC[C@H]2[C@@H](COC[C@H](O)CN2C(=O)Nc2cccc(F)c2)O1)NCCCN1CCOCC1` was tested, and the growth inhibition call was “inactive”. With `C[C@@H]1CN([C@@H](C)CO)C(=O)c2cc(NS(=O)(=O)c3cn(C)cn3)ccc2O[C@@H](C)CCCCO[C@@H]1CN(C)C(=O)Nc1ccc(C(F)(F)F)cc1` the growth inhibition call was “active”. In the case of `C[C@H](CO)N1C[C@H](C)[C@@H](CN(C)S(=O)(=O)c2ccccc2)OCCCC[C@H](C)Oc2ccc(NC(=O)c3ccccc3)cc2C1=O`, the growth inhibition call is reported as “inactive”. In the case of `C[C@H](CO)N1C[C@H](C)[C@H](CN(C)Cc2ccc(-c3ccccc3)cc2)Oc2c(NC(=O)NC3CCCCC3)cccc2C1=O`, the growth inhibition call is reported as “inactive”. With `NCc1nc(CCc2ccccc2)cs1` the growth inhibition call was “inactive”. With `Cc1noc(C)c1S(=O)(=O)N(C)C[C@@H]1Oc2ccc(NC(=O)NC(C)C)cc2CC(=O)N([C@@H](C)CO)C[C@@H]1C` the growth inhibition call was “inactive”. With `Cc1cc(NN)nc(SCC(=O)NN)n1` the growth inhibition call was “inactive”. With `CN1CCC(=C2c3ccccc3Sc3ccccc32)CC1.O=C(O)C=CC(=O)O` the growth inhibition call was “inactive”. `C[C@@H]1CCCCO[C@H](CN(C)CC2CC2)[C@H](C)CN([C@H](C)CO)C(=O)c2cc(NC(=O)Nc3ccc(C(F)(F)F)cc3)ccc2O1` was tested, and the growth inhibition call was “active”. In the case of `NNCCc1ccccc1.O=S(=O)(O)O`, the growth inhibition call is reported as “inactive”. For `Cc1ccc(S(=O)(=O)N(C)C[C@@H]2Oc3ncc(C#CCC(C)C)cc3C(=O)N([C@@H](C)CO)C[C@H]2C)cc1`, the growth inhibition call was “inactive”. In the case of `COc1cc(OC)cc(-c2ccc(-c3ccc([C@H]4CC(=O)C[C@@H](c5ccccc5)C45C(=O)OC(C)(C)OC5=O)cc3)cc2OC)c1`, the growth inhibition call is reported as “inactive”. For `C[C@@H]1CN([C@@H](C)CO)C(=O)c2cc(/C=C/c3ccccc3)cnc2O[C@@H]1CN(C)C(=O)C1CCOCC1`, the growth inhibition call was “inactive”. In the case of `CCOc1nc2cccc(C(=O)OC(C)OC(=O)OC3CCCCC3)c2n1Cc1ccc(-c2ccccc2-c2nnn[nH]2)cc1` (centres undefined), the growth inhibition call is reported as “inactive”. In the case of `COc1ccc(S(=O)(=O)N(C)C[C@@H]2OCCCC[C@@H](C)Oc3ccc(NC(=O)Nc4c(C)noc4C)cc3C(=O)N([C@H](C)CO)C[C@H]2C)cc1`, the growth inhibition call is reported as “inactive”.
